Residue numbers refer to the chain shown, from its start. In all, about 16,000 sequences were measured (“ka relative to ugcaugu”: median about 0.096, highest 2% from about 0.35 on). For the sample, the highest values were picked, then their nearest neighbours and some sequences at random.
T1: RBFOX1 RRM RbFoxmut (Fox-RRM*) (Homo sapiens, UniProt Q9NWB1 109-208, R118D;E147R;N151S;E152T)
T1 sequence: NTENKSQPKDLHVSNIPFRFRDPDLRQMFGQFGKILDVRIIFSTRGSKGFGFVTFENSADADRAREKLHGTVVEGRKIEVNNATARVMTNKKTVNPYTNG

B1: GAGAAAU (DNA:RNA)
RNA: GGGAGACCGGAAUUCAGAUUGUCCGAGAAAUUUAAAUCCCGUCGUAGCCACCA
DNA 1: CAATCTGAATTCCGGTCTCCC
DNA 2: TGGTGGCTACGACGGGATT
B2: GAACCCG (DNA:RNA)
RNA: B1 RNA with G27A, A28C, A29C, A30C, U31G
DNA 1: CAATCTGAATTCCGGTCTCCC
DNA 2: TGGTGGCTACGACGGGATT
B3: CCUUUUU (DNA:RNA)
RNA: B1 RNA with G25C, A26C, G27U, A28U, A29U, A30U
DNA 1: CAATCTGAATTCCGGTCTCCC
DNA 2: TGGTGGCTACGACGGGATT
B4: CGCACUG (DNA:RNA)
RNA: B1 RNA with G25C, A26G, G27C, A29C, A30U, U31G
DNA 1: CAATCTGAATTCCGGTCTCCC
DNA 2: TGGTGGCTACGACGGGATT
B5: GUAUUUU (DNA:RNA)
RNA: B1 RNA with A26U, G27A, A28U, A29U, A30U
DNA 1: CAATCTGAATTCCGGTCTCCC
DNA 2: TGGTGGCTACGACGGGATT
B6: AGGAAUG (DNA:RNA)
RNA: B1 RNA with G25A, A26G, A30U, U31G
DNA 1: CAATCTGAATTCCGGTCTCCC
DNA 2: TGGTGGCTACGACGGGATT
B7: ACCAGGA (DNA:RNA)
RNA: B1 RNA with G25A, A26C, G27C, A29G, A30G, U31A
DNA 1: CAATCTGAATTCCGGTCTCCC
DNA 2: TGGTGGCTACGACGGGATT
B8: AGGAGGA (DNA:RNA)
RNA: B1 RNA with G25A, A26G, A29G, A30G, U31A
DNA 1: CAATCTGAATTCCGGTCTCCC
DNA 2: TGGTGGCTACGACGGGATT
B9: AGGAUUG (DNA:RNA)
RNA: B1 RNA with G25A, A26G, A29U, A30U, U31G
DNA 1: CAATCTGAATTCCGGTCTCCC
DNA 2: TGGTGGCTACGACGGGATT
B10: AGGAGAC (DNA:RNA)
RNA: B1 RNA with G25A, A26G, A29G, U31C
DNA 1: CAATCTGAATTCCGGTCTCCC
DNA 2: TGGTGGCTACGACGGGATT
B11: AGGAUGU (DNA:RNA)
RNA: B1 RNA with G25A, A26G, A29U, A30G
DNA 1: CAATCTGAATTCCGGTCTCCC
DNA 2: TGGTGGCTACGACGGGATT
B12: AGGGGGA (DNA:RNA)
RNA: B1 RNA with G25A, A26G, A28G, A29G, A30G, U31A
DNA 1: CAATCTGAATTCCGGTCTCCC
DNA 2: TGGTGGCTACGACGGGATT
B13: AGGAAUC (DNA:RNA)
RNA: B1 RNA with G25A, A26G, A30U, U31C
DNA 1: CAATCTGAATTCCGGTCTCCC
DNA 2: TGGTGGCTACGACGGGATT
B14: AGGGAUG (DNA:RNA)
RNA: B1 RNA with G25A, A26G, A28G, A30U, U31G
DNA 1: CAATCTGAATTCCGGTCTCCC
DNA 2: TGGTGGCTACGACGGGATT
B15: UACUCAU (DNA:RNA)
RNA: B1 RNA with G25U, G27C, A28U, A29C
DNA 1: CAATCTGAATTCCGGTCTCCC
DNA 2: TGGTGGCTACGACGGGATT
B16: CUACUCU (DNA:RNA)
RNA: B1 RNA with G25C, A26U, G27A, A28C, A29U, A30C
DNA 1: CAATCTGAATTCCGGTCTCCC
DNA 2: TGGTGGCTACGACGGGATT
B17: ACAGGAC (DNA:RNA)
RNA: B1 RNA with G25A, A26C, G27A, A28G, A29G, U31C
DNA 1: CAATCTGAATTCCGGTCTCCC
DNA 2: TGGTGGCTACGACGGGATT
B18: GGGAGUU (DNA:RNA)
RNA: B1 RNA with A26G, A29G, A30U
DNA 1: CAATCTGAATTCCGGTCTCCC
DNA 2: TGGTGGCTACGACGGGATT
B19: CUCGGGU (DNA:RNA)
RNA: B1 RNA with G25C, A26U, G27C, A28G, A29G, A30G
DNA 1: CAATCTGAATTCCGGTCTCCC
DNA 2: TGGTGGCTACGACGGGATT
B20: AACUACA (DNA:RNA)
RNA: B1 RNA with G25A, G27C, A28U, A30C, U31A
DNA 1: CAATCTGAATTCCGGTCTCCC
DNA 2: TGGTGGCTACGACGGGATT
B21: GCUCAGC (DNA:RNA)
RNA: B1 RNA with A26C, G27U, A28C, A30G, U31C
DNA 1: CAATCTGAATTCCGGTCTCCC
DNA 2: TGGTGGCTACGACGGGATT
B22: GGGGGGU (DNA:RNA)
RNA: B1 RNA with A26G, A28G, A29G, A30G
DNA 1: CAATCTGAATTCCGGTCTCCC
DNA 2: TGGTGGCTACGACGGGATT
B23: GUCCGGG (DNA:RNA)
RNA: B1 RNA with A26U, G27C, A28C, A29G, A30G, U31G
DNA 1: CAATCTGAATTCCGGTCTCCC
DNA 2: TGGTGGCTACGACGGGATT
B24: GGGUUGU (DNA:RNA)
RNA: B1 RNA with A26G, A28U, A29U, A30G
DNA 1: CAATCTGAATTCCGGTCTCCC
DNA 2: TGGTGGCTACGACGGGATT
B25: GUCGGGU (DNA:RNA)
RNA: B1 RNA with A26U, G27C, A28G, A29G, A30G
DNA 1: CAATCTGAATTCCGGTCTCCC
DNA 2: TGGTGGCTACGACGGGATT
B26: GGGUUUU (DNA:RNA)
RNA: B1 RNA with A26G, A28U, A29U, A30U
DNA 1: CAATCTGAATTCCGGTCTCCC
DNA 2: TGGTGGCTACGACGGGATT
B27: GGGUUUG (DNA:RNA)
RNA: B1 RNA with A26G, A28U, A29U, A30U, U31G
DNA 1: CAATCTGAATTCCGGTCTCCC
DNA 2: TGGTGGCTACGACGGGATT
B28: AAGCAAG (DNA:RNA)
RNA: B1 RNA with G25A, A28C, U31G
DNA 1: CAATCTGAATTCCGGTCTCCC
DNA 2: TGGTGGCTACGACGGGATT
B29: UGCCAGG (DNA:RNA)
RNA: B1 RNA with G25U, A26G, G27C, A28C, A30G, U31G
DNA 1: CAATCTGAATTCCGGTCTCCC
DNA 2: TGGTGGCTACGACGGGATT
B30: UCCCAGC (DNA:RNA)
RNA: B1 RNA with G25U, A26C, G27C, A28C, A30G, U31C
DNA 1: CAATCTGAATTCCGGTCTCCC
DNA 2: TGGTGGCTACGACGGGATT
B31: AAUUCGA (DNA:RNA)
RNA: B1 RNA with G25A, G27U, A28U, A29C, A30G, U31A
DNA 1: CAATCTGAATTCCGGTCTCCC
DNA 2: TGGTGGCTACGACGGGATT

target: T1, RBFOX1 RRM RbFoxmut (Fox-RRM*); test: EMSA; HiTS-Eq, 1 nM pool, 10 min; buffer printed only for the single-RNA assays: 10 mM Tris pH 7.5, 150 mM NaCl, 3.4 mM EDTA, 0.001% NP-40, 30 C; settings: tags: His6 N-terminal (pET28a); label: 5' 32P
Method in brief: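 Purified wild-type or mutant RbFox RRM at increasing concentrations was equilibrated with 1 nM of 5′-radiolabelled RNA carrying 7 randomized nucleotides for 10 min in 50 µL. Unbound RNA was separated by 8% native PAGE and sequenced. Relative association constants came from read-count changes of each RNA species compared with the control reaction, normalised to the cognate motif.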

Row | Binder | binding signal
1 | B1 | 0.0893 KA relative to UGCAUGU
2 | B2 | 0.0645 KA relative to UGCAUGU
3 | B3 | 0.0758 KA relative to UGCAUGU
4 | B4 | 0.125 KA relative to UGCAUGU
5 | B5 | 0.118 KA relative to UGCAUGU
6 | B6 | 1.4 KA relative to UGCAUGU
7 | B7 | 0.0755 KA relative to UGCAUGU
8 | B8 | 0.084 KA relative to UGCAUGU
9 | B9 | 0.583 KA relative to UGCAUGU
10 | B10 | 0.0904 KA relative to UGCAUGU
11 | B11 | 0.339 KA relative to UGCAUGU
12 | B12 | 0.149 KA relative to UGCAUGU
13 | B13 | 0.261 KA relative to UGCAUGU
14 | B14 | 0.476 KA relative to UGCAUGU
15 | B15 | 0.0982 KA relative to UGCAUGU
16 | B16 | 0.0641 KA relative to UGCAUGU

Row | Binder | binding signal
17 | B17 | 0.0906 KA relative to UGCAUGU
18 | B18 | 0.09 KA relative to UGCAUGU
19 | B19 | 0.0903 KA relative to UGCAUGU
20 | B20 | 0.121 KA relative to UGCAUGU
21 | B21 | 0.0895 KA relative to UGCAUGU
22 | B22 | 0.0952 KA relative to UGCAUGU
23 | B23 | 0.0861 KA relative to UGCAUGU
24 | B24 | 0.448 KA relative to UGCAUGU
25 | B25 | 0.132 KA relative to UGCAUGU
26 | B26 | 0.0749 KA relative to UGCAUGU
27 | B27 | 0.741 KA relative to UGCAUGU
28 | B28 | 0.103 KA relative to UGCAUGU
29 | B29 | 0.0858 KA relative to UGCAUGU
30 | B30 | 0.1 KA relative to UGCAUGU
31 | B31 | 0.0737 KA relative to UGCAUGU

— paper PMC9911399, “Two distinct binding modes provide the RNA-binding protein RbFox with extraordinary sequence specificity”
